# Assay results: PubChem BioAssay AID382 (SGCOxCompounds, 2006)
# Active and inactive are the calls of the source. No rule for the calls is given here.
# Molecular target: Dual specificity protein kinase CLK1 (Homo sapiens) (UniProt P49759)
# Experiment: ligand-induced CLK1 melting temperature shift – biophysical, recombinant human kinase, DSF (AID 382)
# Conditions: Recombinant CLK1, thermal shift (DSF), buffer 10 mM HEPES, stronger effect = higher value
# [1] = at 10 µM, protein 2 µM, pH 7.5, NaCl 150 mM
# [2] = measured here: replicate experiment 2, at 10 µM, run 2, protein 2 µM
# [3] = measured here: replicate experiment 2, at 10 µM, run 2, protein 2 µM, NaCl 150 mM, with 50 mM Arg/Glu
# Dual specificity protein kinase CLK1 (Homo sapiens), sequence (P49759 whole entry, looked up): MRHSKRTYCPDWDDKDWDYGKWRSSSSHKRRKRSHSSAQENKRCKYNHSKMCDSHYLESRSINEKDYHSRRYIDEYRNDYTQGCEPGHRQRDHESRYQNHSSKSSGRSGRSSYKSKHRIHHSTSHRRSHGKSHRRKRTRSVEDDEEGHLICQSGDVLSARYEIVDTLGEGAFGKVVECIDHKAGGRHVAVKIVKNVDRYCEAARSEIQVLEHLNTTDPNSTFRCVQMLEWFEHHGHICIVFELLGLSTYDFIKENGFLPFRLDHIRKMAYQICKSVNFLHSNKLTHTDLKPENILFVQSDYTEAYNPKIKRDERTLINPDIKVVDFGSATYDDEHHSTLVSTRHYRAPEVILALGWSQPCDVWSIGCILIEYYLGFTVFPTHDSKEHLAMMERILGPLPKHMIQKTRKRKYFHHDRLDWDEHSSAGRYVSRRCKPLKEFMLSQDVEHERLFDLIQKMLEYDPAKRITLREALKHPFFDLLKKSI
smiles,measurement,setting,value
FC(F)(F)Oc1cccc(-c2cnc3ccc(NC4CCOCC4)nn23)c1,Tm shift,"at 10 µM, protein 2 µM, NaCl 150 mM, with 50 mM Arg/Glu",5.17 Celsius (active)
CCOC(=O)c1c(C)[nH]c(/C=C2\C(=O)Nc3ccccc32)c1C,Tm shift,"at 10 µM, protein 2 µM",8.66 Celsius (active)
c1csc(-c2cnc3ccc(NCC4CC4)nn23)c1,Tm shift,[1],3.52 Celsius (active)
Clc1cccc(Nc2ccn3ncc(-c4ccsc4)c3n2)c1,Tm shift,[1],3.45 Celsius (active)
Cn1cc(/C=C2\C(=O)Nc3ccc(S(N)(=O)=O)cc32)c2ccccc21,Tm shift,"at 10 µM, protein 2 µM, pH 7.5, NaCl 150 mM, with 50 mM Arg/Glu",3.6 Celsius (active)
NC1=N/C(=C2/CCNC(=O)c3[nH]c(Br)cc32)C(=O)N1,Tm shift,"at 10 µM, protein 2 µM",4.9 Celsius (active)
same,Tm shift,[2],10.5 Celsius
Nc1ncnc2c1c(I)cn2[C@@H]1O[C@H](CO)C(O)C1O (stereo partly drawn),Tm shift,"at 10 µM, protein 2 µM",4.43 Celsius (active)
same,Tm shift,[2],10.5 Celsius
Nc1ncc(-c2ccncc2)nc1NC1CCCCC1,Tm shift,[1],3.7 Celsius (active)
Clc1ccc(-c2cnn3ccc(NCc4cccnc4)nc23)cc1,Tm shift,[1],4.33 Celsius (active)
CC(=O)c1cccc(-c2cnc3ccc(NCC4CC4)nn23)c1,Tm shift,[3],6.01 Celsius
Clc1cccc(-c2cnc3ccc(NC4CCOCC4)nn23)c1,Tm shift,[3],5.83 Celsius
